Hits are enriched below; roughly 1.1% of the tested compounds scored in any of these assays.
MEP2 TOR yeast – alters MEP2-GFP fluorescence in TOR pathway yeast screen. S. cerevisiae MEP2-GFP strain, flow cytometry GFP, 3 h; 100% = DMSO control level. GFP response vs DMSO, % at 10 µM. 0.51% of 330,000 active;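 active = GFP response versus DMSO above a set limit, roughly screen mean plus 3 SD, cut at about 180% in these data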;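 also: median GFP fluorescence of the barcode-gated MEP2-GFP cells per well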
VLA-4 inh – inhibition in a human VLA-4 binding assay; VLA-4 expressing cells, ligand binding flow cytometry; P13612; 0.2% of 330,000 active; inhibition, % (about 7 µM as worked out from the volumes in the protocol); in the data active = inhibition above about 50%
AGP1 TOR yeast – modulators of TOR pathway AGP1-GFP in S. cerevisiae; 0.02% of 320,000 active; GFP response vs DMSO, % at 10 µM; S. cerevisiae AGP1-GFP multiplex flow cytometry, 3 h; GFP as percent of DMSO wells;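 active = GFP response relative to DMSO above a set limit, near screen average plus 3 SD, cut at about 150% in these data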;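 also: median GFP channel fluorescence of the gated AGP1 strain per well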
RPL19A TOR yeast – alters RPL19A-GFP fluorescence in TOR pathway yeast screen; AID 2025; 0.3% of 330,000 active; percent response vs DMSO, % at 10 µM; S. cerevisiae RPL19A-GFP strain, flow cytometry, 3 h; hits give low values;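 active = percent response vs DMSO below 50%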;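 also: median channel GFP fluorescence of the barcoded RPL19A-GFP strain; ratio of sample median GFP to plate DMSO average so 100% = DMSO; lower means less RPL19A-GFP as with rapamycin TOR inhibition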
CIT2-GFP yeast – yeast TOR pathway CIT2-GFP modulation; S. cerevisiae CIT2-GFP strain, flow cytometry, 3 h; 100 means same as DMSO wells; GFP response vs DMSO, % at 10 µM; 0.065% of 320,000 active;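 active = GFP response relative to DMSO above a set limit, near the screen mean plus 3 SD, cut at about 150% in these data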;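 also: ratio of well median GFP fluorescence to mean of DMSO wells on the plate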
LAP4-GFP MLPCN – alters LAP4-GFP fluorescence in TOR pathway yeast screen | S. cerevisiae LAP4-GFP multiplex, flow cytometry GFP, 3 h; median GFP as percent of DMSO wells | GFP response vs DMSO, % at 10 µM | 0.34% of 320,000 active | AID 2023;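 active = GFP response vs DMSO above a set limit, about the screen mean plus 3 SD, cut at about 150% in these data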
VLA-4 mod pick – human VLA-4 allosteric modulation in cherry picked compounds | shares compounds with VLA-4 inh | AID 2813 | inhibition, % at 6.7 µM | 2% of 1,300 active | U937 cells, HUTS-21 LIBS mAb binding, flow cytometry; LDV ligand present at threefold Kd; in the data active = inhibition above about 40%;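 also: 0% = ligand without compound and 100% = no ligand background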
* hit, by the source's call; i = inactive; u = inconclusive; x = no result given.

SMILES	MEP2 TOR yeast	VLA-4 inh	AGP1 TOR yeast	RPL19A TOR yeast	CIT2-GFP yeast	LAP4-GFP MLPCN	VLA-4 mod pick
CN=Cc1sc2ccccc2c1O	94	7	74	108	67	96	x
O=C(C[C@@H]1C/C=C/CC[C@H](Cc2ccc(F)cc2)C(=O)OC[C@@H](Cc2ccccc2)NC1=O)N[C@H](CO)Cc1ccccc1	100	10	104	92	86	89	x
CC(=O)Nc1ccc(NC(=O)C(C)OC(=O)C(C)SCC(=O)Nc2ccc(C)cc2)cc1 (centres undefined)	97	4	90	89	85	91	x
CCC(=O)c1cn(CC(=O)Nc2cccc(OC)c2)c2ccccc12	95	11	87	95	96	78	6
O=C(N/N=C/c1ccnc2ccccc12)c1ccccc1O	102	3	96	103	99	94	x
Cc1noc(NC(=O)c2cccc(C(F)(F)F)c2)c1Cl	u	10	u	u	94	u	x
CC(C)c1ccc(C2(C)NC(=O)N(CC(=O)NC3CCCC(C)C3C)C2=O)cc1 (centres undefined)	95	52*	89	94	91	92	0
Cc1cc(-c2cc(C(=O)NC3CCCC3)on2)nc(NCC2CC2)n1	93	6	82	97	98	125	x
Cc1cccn2c(=O)c3cc(C(=O)NCC4CCCO4)c(=N)n(CCc4ccccc4)c3nc12 (centres undefined)	u	-2	u	u	u	u	x
Cc1ccc(C)c(NC(=O)CN(C)C(=O)C2CCN(C(=O)Nc3ccccc3)CC2)c1	99	2	104	99	104	99	x
O=C(O)CCc1nc(-c2ccccc2)c(-c2ccccc2)o1	94	51*	96	100	88	118	-1
Cc1nc(-c2ccc(NC(=O)c3ccc(Br)o3)cc2)cs1	110	10	94	101	101	102	x
CNC(=S)N/N=C/c1c(C)nn(-c2cccc(Cl)c2)c1Cl	102	40	94	100	100	101	7
COc1ccc(N2CCN(Cc3csc(C)c3-c3ccc(C)cc3)CC2)cc1	108	5	97	102	102	101	x
O=c1c2[nH]c3cccc(Cl)c3c2ncn1Cc1ccco1	97	-1	101	97	104	100	14
CCC(=NCCc1c(C)[nH]c2ccc(C)cc12)C1=C(O)CC(c2ccccc2)CC1=O (centres undefined)	91	46	98	102	89	87	22
COc1ccc(S(=O)(=O)N2CCN(C(c3ccccc3)c3ccccc3)CC2)cc1NC(C)=O	94	15	99	98	96	94	x
CC(OC(=O)c1cc(=O)[nH]c2ccccc12)C(=O)NC1CCCCC1C (centres undefined)	97	1	96	96	90	96	x
CCCC[C@@H]1C=C(C(=O)O)[C@H](c2ccc(C)cc2)N1S(=O)(=O)c1ccc(C)cc1	87	53*	93	96	96	100	-2
O=C(c1ccccc1)N1CCN(C(=O)c2ccc3c(c2)OCO3)CC1	107	-1	100	98	98	97	x
O=C1CCCC(=O)N1c1ccc(O)cc1	97	-5	102	103	101	97	x
O=C(COc1ccccc1)OCC(=O)c1ccc(S(=O)(=O)N2CCCCC2)cc1	96	4	93	92	88	93	x
Cc1cc(NC(=O)Cn2c(=O)oc3ccccc32)no1	105	4	108	102	98	104	0
Oc1ccccc1N=N/C(=N/Nc1ccccc1O)c1ccccc1	100	13	91	100	99	130	x
CCn1cc(C(=O)NN)c(=O)c2cc(F)c(N3CCOCC3)cc21	114	-5	98	104	100	106	x
SMILES	MEP2 TOR yeast	VLA-4 inh	AGP1 TOR yeast	RPL19A TOR yeast	CIT2-GFP yeast	LAP4-GFP MLPCN	VLA-4 mod pick
CC(C)C(NC(=O)C(C)N1C(=O)c2ccccc2C1=O)c1ccccc1 (centres undefined)	104	23	103	105	104	98	x
O=S(=O)(c1ccc(F)cc1)N(CCO)CC(O)Cn1c2ccccc2c2ccccc21 (centres undefined)	103	42	97	103	92	101	x
Cc1ccnc(NC(=O)C(C)N2C(=O)c3ccccc3S2(=O)=O)c1 (centres undefined)	102	10	110	105	105	100	x
C#CCOc1ccc2c(C)cc(=O)oc2c1	94	52*	87	94	82	96	i
COc1ccc2[nH]cc(C=O)c2c1	100	2	102	104	104	109	x
COc1ccc(S(=O)(=O)Nc2cccc3c2O[C@H](CN(C)C(=O)NC(C)C)[C@@H](C)CN([C@H](C)CO)C3=O)cc1	93	-2	89	91	89	98	x
CSCCC(NC(=O)c1ccccc1)C(=O)NCCCn1nc(C)cc1C (centres undefined)	109	-8	104	97	101	102	x
c1ccc(-c2sc3ccccc3c2-c2ccc(OCCN3CCCC3)cc2)cc1	95	46	93	89	85	119	24
FC(F)(F)c1nnc(-c2ccccc2)nc1Sc1ccc(Cl)cc1	91	72*	99	91	78	96	50*
Cc1ccc(S(=O)(=O)Nc2ccc(N(C)C)cc2)cc1	98	8	98	94	97	101	5
COc1ccc(S(=O)(=O)N(C)CC(=O)Nc2ccc3c(c2)OCO3)cc1	104	11	98	95	99	93	x
O=C(CCNC(=O)c1ccccc1)Nc1ccc(F)c(Cl)c1	105	54*	96	96	97	102	14
COc1ccc2nc(C)cc(NCc3ccc(F)cc3)c2c1	143	i	98	97	103	117	x
COC(=O)c1ccc(/C=C(\C#N)c2nc3ccccc3s2)cc1	101	-7	90	94	99	100	x
COc1ccc(S(=O)(=O)CC(=O)c2cc(C)c(O)c(C)c2)cc1	106	50*	96	102	99	86	-10

Assay outcomes deposited in PubChem BioAssay by NMMLSC.
